Inconclusive results are not listed. Entries that show only a call come without a potency. Calls of active or inactive are those of the source. Calls follow the shape of the dose curve; as a rule, active = well fitted inhibition curve with a large enough effect; inconclusive = small, poorly fitted or top-dose-only effect, or effect the other way; inactive = flat fitted curve, though single readings scatter. Positions of bridges follow the written chain, without caps; N, C: chain ends. Non-standard residues stand in square brackets, D forms with d. Residues, ends and D or L forms follow the SMILES beside them. *: point of attachment. Octanoyl(6-Me) = CCC(C)CCCCC(=O)*; Dab = NCC[CH](N)C(=O)O

Menin (Homo sapiens), sequence (O00255 whole entry, looked up): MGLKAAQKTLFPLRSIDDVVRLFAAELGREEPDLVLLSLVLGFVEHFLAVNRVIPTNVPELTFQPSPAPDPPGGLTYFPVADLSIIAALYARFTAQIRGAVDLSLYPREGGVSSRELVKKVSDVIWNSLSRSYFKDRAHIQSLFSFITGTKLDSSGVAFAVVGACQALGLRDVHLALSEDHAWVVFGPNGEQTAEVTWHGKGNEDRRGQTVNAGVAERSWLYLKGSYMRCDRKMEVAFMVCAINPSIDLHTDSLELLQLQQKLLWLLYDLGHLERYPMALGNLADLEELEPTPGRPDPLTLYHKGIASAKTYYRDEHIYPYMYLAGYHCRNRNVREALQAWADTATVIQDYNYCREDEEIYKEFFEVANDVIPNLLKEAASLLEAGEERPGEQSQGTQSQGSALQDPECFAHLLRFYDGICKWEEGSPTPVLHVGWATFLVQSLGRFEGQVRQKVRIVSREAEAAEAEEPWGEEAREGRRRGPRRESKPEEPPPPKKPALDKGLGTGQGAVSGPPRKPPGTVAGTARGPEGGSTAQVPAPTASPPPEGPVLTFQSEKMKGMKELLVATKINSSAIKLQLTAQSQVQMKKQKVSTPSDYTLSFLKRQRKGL

The target in this test is Menin (Homo sapiens) (UniProt O00255). Kind of test: Confirmation of Inhibitors Targeting the Menin-MLL Interaction in MLL Related Leukemias: Confirmation in an HTRF (commercial TR-FRET) Assay using His-tagged menin and biotin-labeled MLL peptide. As to conditions: His-menin / biotin-MLL peptide binding; series mostly up to 126 µM. A digest of the protocol:
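Compounds were incubated 1 hr at ambient with a preformed His6-menin (200 nM)/biotinylated MLL-w.t. peptide (80 nM) complex in Tris pH 7.5 buffer; anti-His Eu-cryptate (3.5 nM) and SA-XL665 (10 nM) added, TR-FRET read after 1h.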
(In general: TR-FRET usually uses a lanthanide donor and a delayed reading to cut background.)
With `CCCCC(=O)NC(=S)Nc1nnn(CCC)n1`, the Potency result was “inactive”.

In the case of `O=S(=O)(NCCc1c[nH]c2ccccc12)c1ccccc1`, the Potency entry is “inactive”.

With `COc1cc(OC)cc(C(=O)N/N=C/c2ccc(OC)c(COc3ccc4ccccc4c3)c2)c1`, the Potency entry is “inactive”.

In the case of `CCN(CC)c1nc(-c2ccc(C(=O)NN)cc2)nc(-c2ccc(C(=O)NN)cc2)n1`, the Potency entry was “inactive”.

For the compound `CSC[C@@H]1NC(=S)N(c2ccc(C)cc2)C1=O`, the Potency entry was “inactive”.

Regarding `O=C(CCN1CCN(c2ccc([N+](=O)[O-])cc2)CC1)c1ccc(Cl)cc1`, the Potency entry is “inactive”.

For the compound `CCc1ccc(NC(=O)CSc2nc(O)cc(=O)n2C2CCCC2)cc1`, the Potency entry is “inactive”.

`CCOc1ccc2c(c1)C(NC(C)=O)C(=O)N2CCN1CCOCC1` (centres undefined): the Potency entry was “inactive”.

With `COc1ccc(NC(=O)NC2(C(=O)N3CCOCC3)CCCCC2)cc1`, the Potency result was “inactive”.

In the case of `Cc1cc2c(c(=O)n1Cc1ccccc1)C1O[C@](c3ccsc3)(Cc3cc(C#N)ccc31)O2`, the Potency result is “inactive”.

On to `CCC(C)CCCCC(=O)NC(CCN)C(=O)NC(C(=O)NC(CCN)C(=O)NC1CCNC(=O)C(C(C)O)NC(=O)C(CCN)NC(=O)C(CCN)NC(=O)C(CC(C)C)NC(=O)C(Cc2ccccc2)NC(=O)C(CCN)NC1=O)C(C)O` (centres undefined) ({Octanoyl(6-Me)}-[Dab]T[Dab][Dab][Dab]FL[Dab][Dab]T; lactam 4-C; configuration not given here), for which the Potency entry is “inactive”.

For the compound `CCc1ccc(CNC(=O)CCS(=O)(=O)Cc2ccccc2F)cc1`, the Potency result is “inactive”.

With `NC(=O)c1ccc(NC(=O)c2cncn2-c2ccccc2)cc1`, the Potency result was “inactive”.

On to `COC(=O)C1[C@H]2SC(C)(C)C(C(=O)OC)N2C(=O)N1Cc1nc2ccccc2s1` (some centres undefined), for which the Potency result was “inactive”.
